The source of these data is ChEMBL document CHEMBL3988442, “University of Dundee, Small-Polar-MMV Screening Library” (2021).

Structures are written as SMILES.

The target of the test is AMP-activated protein kinase, AMPK (Homo sapiens) (UniProt P54646+O43741+P54619+Q9UGJ0+Q9Y478+Q13131+Q9UGI9). Description: AMP-dependent Kinase enzyme assay. An in vitro enzyme assay that detects ADP turnover that is directly proportional to AMPK activity. This uses naive AMPK that is activated during the assay with MK-8722. The test is classed as functional. On the set-up: scale not given: direction of the effect not stated beside the values. Conditions: 30 µM.
Consider `Cc1[nH]c2c(F)cccc2c1CC(=O)NC1CCCCNC1=O` (stereo not given), for which the Percent Effect turned out to be 10.4%.
As to `CCCC1c2ccccc2CCN1CCS(C)(=O)=O` (stereo not given), the Percent Effect was -0.239%.
For `COC1CCN(c2ccc(F)cc2CN(C)C(=O)c2cc[nH]n2)CC1` the value was 12.3%; for `CCCNC(=O)c1cnc2n1CCCC2`, 0.00547%; for `Cc1nc(CN2CCN(S(=O)(=O)N3CCOCC3)CC2)oc1C`, -4.75%.
For `CC1(c2ncc(CN3CCN(c4ccccn4)CC3)cn2)CCCCO1` (stereo not given) the value was 5.55%; for `Cc1cc(C)n(C2CN(CCC(N)=O)C2)n1`, -0.505%.
For `Cc1ccc(-c2cc(C(=O)N(C)Cc3noc4c3CCCC4)[nH]n2)o1` the value was 4.24%; for `CN1CCC(NC(=O)c2cc(Br)cc(Cl)c2O)C1=O` (stereo not given), 11.8%.
As for `O=C(c1coc(-c2ccccc2)n1)N1CCS(=O)(=O)CC1`, the Percent Effect turned out to be 0.626%.
In the case of `CCCC1(CO)CCCN(C(=O)CNC(N)=O)C1` (stereo not given) it was 8.45%; in that of `CC(C)N(Cc1ccccn1)C(=O)CCC(=O)c1ccc(F)cc1F`, -0.0134%; in that of `Cc1cc(=O)n2nc(Oc3cccc(C(N)=O)c3)sc2n1`, -11.1%.
In the case of `O=C(c1cccc(-n2cnnc2)c1)N1C[C@@H](O)[C@H](N2CCOCC2)C1` it was 15.5%.
In the case of `CN(CCc1cccc2ccccc12)Cc1nc(N)nc(N(C)C)n1` it was -2.41%; in that of `CN(Cc1ccc(F)cc1F)Cc1cc2c(cc1Br)OCCO2`, -3.85%.
Regarding `Cc1cc(C)c(C#N)c(NCCSc2nncn2C)n1`, the Percent Effect was -0.426%.
For `Cc1ccc(C(C)NC(=O)N2CCCN(CC(F)F)CC2)s1` (stereo not given) the value was -1.15%; for `CN(C(=O)c1cccc(C#N)c1)c1nnc(C2CCOC2)s1` (stereo not given), 5.31%.
In the case of `CCOc1ccc(C(=O)NC2CCN(c3ncccn3)CC2)cc1C` it was 0.756%.
In the case of `NC(=O)NC(CC(=O)N1CCc2sccc2C1)c1ccccc1F` (stereo not given) it was 3.63%.
Turning to `CC(C)N(CC(N)=O)C(=O)CCC(=O)c1ccc(F)cc1F`, the Percent Effect was -2.63%.
For `CCC(C(=O)NCCc1nc(C)cc(C(F)(F)F)n1)n1cccn1` (stereo not given) the value was -8.03%.
For `CCNC(=O)[C@@H]1C[C@@H](N)CN1C(=O)c1cc2ccccc2[nH]1` the value was 8.12%; for `Cc1cc2n(n1)CC(CNCc1cc(C)on1)CN2` (stereo not given), -6.26%.
For `CC(C)C(=O)NCC(=O)N1CCC2(CC1)c1ccccc1[C@@H](N)[C@@H]2O` the value was 3.94%.
Consider `COc1ccc(C(=O)N2C[C@@H](NC(=O)N(C)C)[C@H](C(C)C)C2)c(OC)n1`, for which the Percent Effect was 1.82%.
With `CCC(C)Oc1ccc(CNCCNC(C)=O)cc1Cl` (stereo not given), the Percent Effect is -6.19%.
For `Cc1ccc(OCCn2cnc3oc(C)c(C(=O)O)c3c2=O)cc1` the value was 15.5%; for `CCOCC1(CNCc2cc(O)c3cc(C)ccc3n2)CC1`, -2.54%.
For `CC(C)c1nnc2n1CCN(Cc1ccc3c(c1)OCCO3)C2` the value was 3.43%.
In the case of `CCC(NC(=O)c1cc(NC(C)=O)ccc1Cl)c1cc(C)ccn1` (stereo not given) it was 2.39%; in that of `CCc1cc(=O)n(CCNC(=O)Nc2ccc(OC(F)(F)F)cc2)cn1`, -3.24%; in that of `N#Cc1ccc(NCc2cccnc2N2CCC(C(N)=O)CC2)cn1`, 2.13%.
For the molecule `CC(C)[C@H]1CN(Cc2nccn2C)C[C@@H]1NC(=O)CCS(C)(=O)=O`, the Percent Effect was 1.59%.
In the case of `Cc1nccc(C2(C)CCCNC2)n1` (stereo not given) it was 13.7%; in that of `Cn1ccnc1C1(O)CCN(C(=O)CCc2ccccc2)CC1`, 8.55%.
For `O=C1NCCCC12CCN(Cc1ccc(-c3ccccc3)s1)C2` (stereo not given) the value was 6.83%; for `CN(C)c1ncccc1CNC(=O)CCNc1ncccn1`, -6.85%; for `Cc1ccc(Oc2ncccc2CNC(=O)C2COC(=O)N2)c(F)c1F` (stereo not given), 3.47%.
